# Measured values published in PubChem BioAssay (NCI).
# The panel holds about 83,000 compounds, 20% with a hit somewhere; the sample as a whole holds those more often.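 Negative percent growth values reflect cell death: -40 means 40% of the cells present at the start died, and -100 means all died.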 A number with no mark means an inactive call. Active and inactive are the calls of the source. Rule for the calls: active = growth percent below 10; inactive = the rest.
# Experiments:
# Assay in all cases: NCI-60 one-dose screen, 48 h (100 = growth as untreated, 0 = no growth, -100 = all killed)
# HCT-15 colon = details: 10 µM unless noted
# HT29 colon = details: 10 µM unless noted
# SNB-75 CNS = details: 10 µM unless noted
# SNB-19 CNS = details: 10 µM unless noted
# U251 CNS = details: 10 µM unless noted
# PC-3 prostate = details: 10 µM unless noted
# SK-MEL-5 melanoma = details: 10 µM unless noted
# UACC-62 melanoma = details: 10 µM unless noted
# SK-MEL-28 melanoma = details: 10 µM unless noted
# SK-MEL-2 melanoma = details: 10 µM unless noted
# EKVX NSCLC = details: 10 µM unless noted
# SN12C renal = details: 10 µM unless noted
# UO-31 renal = details: 10 µM unless noted
# TK-10 renal = details: 10 µM unless noted
# ACHN renal = details: 10 µM unless noted
# CAKI-1 renal = details: 10 µM unless noted
# A498 renal = details: 10 µM unless noted
# CCRF-CEM leukemia = details: 10 µM unless noted
# MOLT-4 leukemia = details: 10 µM unless noted
# LOX IMVI melanoma = details: 10 µM
SMILES,growth (HCT-15 colon) [%],growth (HT29 colon),growth (SNB-75 CNS) [%],growth (SNB-19 CNS) [%],growth (U251 CNS),growth (PC-3 prostate) [%],growth (SK-MEL-5 melanoma),growth (UACC-62 melanoma) [%],growth (SK-MEL-28 melanoma) [%],growth (SK-MEL-2 melanoma),growth (EKVX NSCLC) [%],growth (SN12C renal),growth (UO-31 renal),growth (TK-10 renal) [%],growth (ACHN renal) [%],growth (CAKI-1 renal) [%],growth (A498 renal) [%],growth (CCRF-CEM leukemia),growth (MOLT-4 leukemia),growth (LOX IMVI melanoma) [%]
CS(=O)CC(=N\O)/C(CS(C)=O)=N\O (configuration not stated),99,99.9%,96.5,101,96.5%,104,103%,93.8,107,102%,99.1,97.6%,85.3%,106,107,91.2,111,101%,105%,–
COc1ccc(Br)c(C=O)c1,26.8,76.3%,54.8,74.8,39.1%,71.7,81.8%,63.8,86,104%,83.2,63.9%,54.1%,83.7,88.9,63.9,93.4,2.55% (active),18.9%,–
CC1CC2C3CCC4=CC(=O)CCC4(C)C3CCC2(C)C1(O)C(=O)CO (configuration not stated),106,97.4%,110,110,108%,93.9,104%,108,109,99.2%,99.4,102%,92.2%,117,124,94.9,73,90.6%,71.9%,–
Cc1onc(-c2c(F)cccc2Cl)c1-c1ncc(-c2ccc(Br)cc2)o1,17.7,24.9%,65.8,42.9,39.6%,41,10.8%,34,50.3,74.8%,46,34%,-0.651% (active),46.8,32.8,33.1,86.4,39.5%,16.9%,–
COC1=C(OC)C(=O)C(SC/C=C(\C)CCCC(C)CCCC(C)CCCC(C)C)=CC1=O (configuration not stated),17.2,56.2%,27.8,24.6,15.4%,10.8,-67.3% (active),26.7,40.8,-11.3% (active),27.6,15.4%,-3.97% (active),56,20.6,102,16.8,–,10.4%,–
c1cc(CNCCNCc2ccncc2)ccn1,110,109%,92.5,104,101%,92.1,107%,101,101,104%,99.6,98.5%,83.7%,105,109,91.3,116,89.5%,84.1%,–
N#Cc1ccc(OC(=O)Nc2c(Cl)cc(Cl)cc2Cl)cc1,107,104%,127,99.5,104%,99.5,97.2%,102,104,118%,107,98.2%,83.1%,104,104,89.7,125,99.3%,111%,–
CN(C)Cc1ccccn1,105,97.4%,95.7,103,99.4%,90.3,101%,97.8,102,107%,99.5,100%,87.8%,105,102,96.8,–,–,107%,–
C1Cc2onc(-c3noc4c3CCC4)c2C1,105,104%,116,98.8,106%,103,102%,96.5,111,124%,104,96.2%,87.9%,105,114,94.5,136,101%,110%,–
CN(C)c1ccc2nc3ccc(=[N+](C)C)cc-3oc2c1,33.3,33.2%,71.3,14.2,-29.1% (active),11.4,23.5%,39.5,66.6,58.1%,29.8,-39.7% (active),65.1%,70,70.5,70.3,94.8,–,4.76% (active),–
Nc1ccc2ccccc2c1-c1c(N)ccc2ccccc12,30.7,7.41% (active),42.7,44.1,21.5%,31.2,25.5%,24.9,56.4,15.5%,36.5,37%,40.8%,34.9,38.8,28.6,14.6,12.9%,17.4%,–
CC(=O)OCC1OC(n2cnc3c(=S)nc(N)[nH]c32)C(OC(C)=O)C1OC(C)=O (configuration not stated),79.3,74.6%,56,99.9,93.1%,104,99.4%,65.2,114,95.2%,83.9,97.4%,72.6%,82.4,72.1,–,105,–,2.42% (active),–
CC(=O)Oc1c(Cl)cccc1-c1ccccc1,108,98.1%,103,98.9,90%,89.5,101%,–,112,98.9%,103,96.6%,84.8%,107,108,98.3,–,101%,–,103
O=C(Oc1ccccc1Cl)c1ccc(Cl)cc1Cl,103,105%,91.8,99.6,89.5%,93.6,102%,–,109,109%,94.4,98.3%,85.4%,103,103,99.8,–,99.9%,110%,104
CC(=O)c1cccc(N(C)S(=O)(=O)c2ccc(C)cc2)c1,57.2,72.1%,81.6,96.8,87.4%,85.2,90.1%,96,93.6,94.2%,–,103%,82.2%,90.4,107,101,–,97.7%,94.9%,–
CN1CCCN(C(c2ccccc2)c2ccc(Br)cc2)CC1 (configuration not stated),63.8,39.1%,38.5,99.6,71.1%,61.4,60.3%,–,64.9,113%,66.9,65.4%,60.5%,61.4,50.6,49.2,74.2,96.6%,55.5%,69.7
CC(=O)C[n+]1ccc(C)cc1Sc1ccccc1C,97.1,99.1%,76,91.1,93.3%,91.8,92%,–,104,127%,103,64.8%,78.5%,106,97.1,102,127,1.97% (active),54.7%,86.6
